For 40 sequences, sensor-assay potency score (higher = more potent) results are on record in the OligoGym collection.
Further: reference of the scale not given here.

In the first experiment the target is CORIN. In words: pooled miR-30 sensor sort-seq; sequence = guide strand. The following applies: shRNA.
TTGATTGTCTGAATTTTCCTCT came in with a sensor-assay potency score (higher = more potent) of 0.641.

Consider TTTATTGCTGTCTTTTATCAGT, for which the sensor-assay potency score (higher = more potent) is -0.911.

Regarding TAAATCTGTCTTTTAATCCATT, the sensor-assay potency score (higher = more potent) was -1.02.

In turn, ATTTGTAAGAATAACATCGGAC registered a sensor-assay potency score (higher = more potent) of -0.147.

On to TTGATATACATCCAGAATGGGG, for which the sensor-assay potency score (higher = more potent) was -1.35.

In turn, TTAAACATGTAAATTATCTTGG registered a sensor-assay potency score (higher = more potent) of 0.389.

As for TTGAGTATGTAGCTACAACTGT, the sensor-assay potency score (higher = more potent) is -0.57.

Sequence TATTTGTAAGAATAACATCGGA gave a sensor-assay potency score (higher = more potent) of -0.524.

TAAAATTGCAGGTAGTATCTAT registered a sensor-assay potency score (higher = more potent) of 0.492.

The target in the next experiment is CORO2B. Described as above. The following applies: shRNA.
Consider TTTCTAATAAATCTATTCCGTT, for which the sensor-assay potency score (higher = more potent) was -1.03.

The sequence TTCTAATAAATCTATTCCGTTG displayed a sensor-assay potency score (higher = more potent) of -0.9.

Turning to TTCTTGTCCTTGCACGTGGTGG, the sensor-assay potency score (higher = more potent) was -1.22.

In the case of TTTTCTAATAAATCTATTCCGT, the sensor-assay potency score (higher = more potent) was -0.324.

With TATTTCAATTCTATCCTTGGGA, the sensor-assay potency score (higher = more potent) came to 0.222.

In turn, TAGAAGCGGAACACCTCGCAGG showed a sensor-assay potency score (higher = more potent) of -0.524.

Turning to TAATGCATCTAGTAGATCCTAG, the sensor-assay potency score (higher = more potent) was 0.537.

Consider TTGTCGTGCACATTCTTGGTGA, for which the sensor-assay potency score (higher = more potent) was -0.294.

As for TTGTAGAAGCGGAACACCTCGC, the sensor-assay potency score (higher = more potent) was -0.204.

Consider ATCTGTCTTGTGTTCCACCTGG, for which the sensor-assay potency score (higher = more potent) is -0.685.

In turn, TAGACATTCCGGAACTTGGAGC returned a sensor-assay potency score (higher = more potent) of -1.06.

Turning to TTGTAGTCGTAGCCAGCGCTGA, the sensor-assay potency score (higher = more potent) was -0.89.

The next experiment deals with COX10. The experiment is described as above. To be noted: shRNA.
TTTTAGAAGGAACTGCTTCCAA registered a sensor-assay potency score (higher = more potent) of -0.134.

In the case of TTTAGAAGGAACTGCTTCCAAC, the sensor-assay potency score (higher = more potent) was -0.611.

In turn, TTCGTTTATAATCTTGTTCTAA yielded a sensor-assay potency score (higher = more potent) of 0.241.

In turn, TTGTTTAACTCTCCCACCCCGA came in with a sensor-assay potency score (higher = more potent) of -0.416.

In turn, TTCTTTGTCCTATTCATGTTTG showed a sensor-assay potency score (higher = more potent) of -0.705.

The sequence TATTGTTAGAAGGACTATGGTT showed a sensor-assay potency score (higher = more potent) of -0.28.

In turn, TACACTTGCAGCTTCATCTCTT displayed a sensor-assay potency score (higher = more potent) of 1.01.

TTCAGTGGTGTGTAGCAGCAGG came in with a sensor-assay potency score (higher = more potent) of -0.511.

On to TTGAAATGAGGAAACTGCCAGG, for which the sensor-assay potency score (higher = more potent) is -0.59.

TTTGAGGAAGCTAAAGTGCTGA registered a sensor-assay potency score (higher = more potent) of 0.14.

TGCAGTGGTACTTACAACCAGA: the sensor-assay potency score (higher = more potent) was -1.05.

Take TAACCGTATTTGGTAACCGAGA: the sensor-assay potency score (higher = more potent) was -1.58.

As for TTTCTGCTTTGGCTTGACCTGA, the sensor-assay potency score (higher = more potent) was -0.722.

Consider TGATTTTGGATAGTCGAGCCAA, for which the sensor-assay potency score (higher = more potent) was -0.198.

In turn, TACCACAACATGCTCGCCTGGC came in with a sensor-assay potency score (higher = more potent) of -0.0841.

In turn, TTGTATTCACTGACTGAGCTGA returned a sensor-assay potency score (higher = more potent) of -0.0577.

Sequence TGATTGGATGTTATCTACCTAC returned a sensor-assay potency score (higher = more potent) of -0.498.

With TATTGAGTCTTCAATTACTGAG, the sensor-assay potency score (higher = more potent) was -0.782.

On to TTTCTGGACAAAGATAGGCTGG, for which the sensor-assay potency score (higher = more potent) is -0.448.
